# Bioassay records from PubChem.
# Compounds with a hit are over-represented: about 12% of the library has one in this group of screens.
# BAZ2B block – blocks human BAZ2B; AID 504333; Potency, µM (top dose mostly 114 µM), most hits filed as inhibitors; Q9UIF8; AlphaScreen BAZ2B-H3K14Ac peptide displacement; 360,000 tested, 4.4% active; note: nearly all actives have a fitted effect of over 60% in size
#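 BAZ2B (50 nM) with biotin-H3(5-23)K14Ac peptide (50 nM) in PBS pH 7.4, 0.01% Tween-20, preformed 30 min, then compound 30 min at room temperature; top concentration 110uM. AlphaScreen streptavidin donor/nickel chelate acceptor beads (10 ug/mL final), 20 min dark, signal read.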
# JMJD2A Tudor inh – blocks the human JMJD2A Tudor domain. Potency, µM (highest dose often 114 µM), usual class: inhibitors. AlphaScreen JMJD2A-Tudor / H3K4me3 peptide binding. O75164. 390,000 tested, 4.4% active. AID 504339; note: nearly all actives have a fitted effect of over 50% in size
# Sfp PPTase inh – blocks B. subtilis Sfp PPTase activity. Q9F4F7. 310,000 tested, 3.5% active. Biochemical Sfp PPTase activity, qHTS. Potency, µM, actives largely listed as inhibitors;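 note: the enzyme is Sfp with the accession as filed and its product quenches rhodamine fluorescence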
#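 Compounds were incubated with enzyme (final 15 nM) for 15 min at room temperature before substrate addition started the reaction. Fluorescence at 525 nm excitation, 598 nm emission was recorded immediately and after 30 minutes.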
# HP1b binding inh – HP1-beta chromodomain-methylated histone interaction inhibition; P83916; AlphaScreen HP1-beta / biotin-H3K9me3 peptide binding; Potency, µM (series often up to 114 µM), usual class: inhibitors; 390,000 tested, 0.56% active; AID 540317; note: nearly all actives have a fitted effect of over 70% in size
# Target sequence (P83916 whole entry, looked up): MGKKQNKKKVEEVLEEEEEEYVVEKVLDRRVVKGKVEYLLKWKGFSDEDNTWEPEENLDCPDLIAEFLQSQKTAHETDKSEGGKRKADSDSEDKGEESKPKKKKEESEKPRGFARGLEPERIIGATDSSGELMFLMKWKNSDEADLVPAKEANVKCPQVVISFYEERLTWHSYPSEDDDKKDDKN
#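 HP1-beta protein (50 nM final) preincubated 30 min at room temperature with biotinylated H3(1-18)K9me3 peptide (50 nM) in PBS pH 7.4, 0.01% Tween-20, then compound added for 30 min. AlphaScreen streptavidin donor/nickel chelate acceptor beads (10 ug/mL final), 30 min dark, luminescence read.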
# G9a block – G9a (human) methyltransferase inhibition | Potency, µM (series often up to 102 µM), actives largely listed as inhibitors | 350,000 tested, 8.8% active | AID 504332 | G9a H3K9 monomethylation, AlphaScreen, 2 h | Q96KQ7; note: nearly all actives have a fitted effect of over 75% in size
# Target sequence (Q96KQ7 913-1193 limits assumed): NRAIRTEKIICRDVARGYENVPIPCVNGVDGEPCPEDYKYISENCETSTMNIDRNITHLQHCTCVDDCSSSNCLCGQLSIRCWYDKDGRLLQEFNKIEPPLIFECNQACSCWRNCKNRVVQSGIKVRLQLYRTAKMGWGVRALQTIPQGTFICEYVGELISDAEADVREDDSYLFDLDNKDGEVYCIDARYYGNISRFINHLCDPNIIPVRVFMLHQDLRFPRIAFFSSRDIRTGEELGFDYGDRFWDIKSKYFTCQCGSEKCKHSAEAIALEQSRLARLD
#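 AlphaScreen read-out: biotin-H3K9 peptide (500 nM) methylation by 20 nM enzyme with 20 uM SAM, 2 h at room temperature after 15 min compound preincubation; anti-monomethyl H3K9 antibody plus donor/acceptor beads, 10 min dark.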
# PLK1 PBD inh – blocks phosphopeptide binding to human PLK1 polo-box domain; Potency, µM, usual class: inhibitors; AID 720504; P53350; 360,000 tested, 2.8% active; Plk1 PBD binding of FITC phosphopeptide, fluorescence polarization; note: series mostly up to about 57 µM; nearly all actives have a fitted effect of over 65% in size
# A number is an active result; . = inactive; ? = inconclusive; / = no result shown; ! = a repeat was not active; [ ] = dose if it differs, or a comment. Calls come from the whole dose curve; as a rule, active = well fitted curve in the direction sought with a large enough effect; inconclusive = small, poorly fitted or top-dose-only effect, or another doubt; inactive = no such curve, though single readings can be large; an effect the other way counts as inactive or inconclusive.
SMILES,BAZ2B block,JMJD2A Tudor inh,Sfp PPTase inh,HP1b binding inh,G9a block,PLK1 PBD inh
CCn1c(SCc2nc(-c3ccc(OC)c(OC)c3)no2)nnc1-c1cccs1,.,.,.,.,?,.
Cc1scc2c1N(C(=O)CN1CCN(C)CC1)c1ccccc1NC2=O,?,.,.,.,35.5µM!,.
CCCCNC(=S)NCCN1CCCCC1,.,1.6µM,56µM,?,2µM,.
O=C(c1ccco1)n1nc(-c2ccccc2)nc1NCc1ccco1,.,79µM,?,.,.[12.7 µM],30µM
CCCCn1c(N)c(N(CCOC)C(=O)c2cnc(C)cn2)c(=O)[nH]c1=O,.,.,/,.,40µM,.
O=C1CC(Nc2ccc(N3CCOCC3)cc2)C(=O)N1c1ccccc1F (stereo not given),.,?,50.1µM,.,8.91µM,.
COc1ccc(C(=O)c2oc3ccccc3c2N)cc1,.,.,79µM,.,.[12.7 µM],.
O=C(N1CCOCC1)N1CCN(S(=O)(=O)c2ccc(F)cc2)CC1,.,.,.,.,?,.
COc1ccc(OC)c(NS(=O)(=O)c2ccc(-c3cc(C)no3)s2)c1,?,.,/,.,.,/
O=C(NCc1ccc(Cl)c(Cl)c1)c1cc(C2CCCCN2C(=O)c2cccs2)on1 (stereo not given),/,/,/,/,/,.
Cc1ccc(Cl)cc1N1CCN(C(=O)c2cn(C)c3ccc(S(=O)(=O)N4CCCC4)cc3c2=O)CC1,/,.,/,.,.,/
CCCc1nc2oc(C(=O)c3ccccc3)c(N)c2c2c1COC(C)(C)C2,.,.,.,.,?,.
CCNC(=O)/C=C1\NC(C)(C)Cc2c1ccc1ccccc21,.,.,.,.,11µM,.
CCOC(=O)C1=CCN(S(=O)(=O)c2ccc(C)cc2)C1c1cccc(Br)c1 (stereo not given),/,/,/,/,/,.
COc1cccc(/C=N/N2CCN(C3c4ccccc4-c4ccccc43)CC2)c1O,.,?,.,.,35µM,.
O=C(Nc1cc(Cl)ccc1-n1cncn1)c1cccs1,.,.,/,.,44.7µM,.
O=C(NCc1ccc2c(c1)OCO2)c1cccc([N+](=O)[O-])c1,.,.,.,.,.,.
CCCCCc1nnc(NC(=O)Cc2cccs2)s1,45µM,28µM,.,50µM,14µM,?
Cc1cc(=O)[nH]c(N/N=C/c2ccccc2C(F)(F)F)n1,.,.,.,.,?,.
COC(=O)CNC(=O)CSc1nc(N)cc(=O)[nH]1,.,.,.,.,.[12.7 µM],.
c1cc(C(c2nnnn2C2CCCC2)N2CCOCC2)ccn1 (stereo not given),.,.,.,.,.[12.7 µM],.
CC1=C(/C=C/C(C)=C/C=C/C(C)=C\CO)C(C)(C)CCC1,/,/,.,/,25.1µM,/
CCC(=O)N1CCCc2cc(S(=O)(=O)N3CCC(C(=O)Nc4ccc(F)c(F)c4)CC3)ccc21,.,.,/,.,.,/
COC(=O)c1c(C)nc(C)c(C(=O)OC)c1-c1ccsc1,.,.,.,.,.,.
Cc1nc(NC(=O)c2ccccc2)sc1-c1csc(Nc2cccc(F)c2)n1,?,/,.,/,44.7µM,/
SMILES,BAZ2B block,JMJD2A Tudor inh,Sfp PPTase inh,HP1b binding inh,G9a block,PLK1 PBD inh
COc1cccc(CNC(=O)c2cccc(-n3c(C)nc4cccnc43)c2)c1OC,.,.,/,.,.,/
COc1ccc(-c2sc(Nc3ccccc3)n[n+]2-c2ccc(F)cc2)c(C)c1C,?,?,.,.,?,.
O=C(Nc1ccc(-c2n[nH]c(=S)o2)cc1)c1ccccc1Cl,.,.,.,.,1.8µM,.
CNC(=O)C1CCN(S(=O)(=O)c2c(C)noc2/C=C/N(C)C)CC1,.,?,.,.,.,26.7µM
Cc1noc(C(=O)Nc2ccccc2C(F)(F)F)c1Cl,.,.,.,.,.,29.9µM
C#CCOCCOCCOCCNc1nc(N2CCN(C(=O)[C@H]([C@@H](C)O)n3cc(CCCCN)nn3)CC2)nc(N2CCN(C(=O)[C@H](Cc3ccc(O)cc3)n3cc(CCO)nn3)CC2)n1,?,?,?,.,50µM,.
CCOC(=O)CNC(=O)c1sc(NC(=O)c2ccccc2)nc1C,.,.,.,.,.,.
COC(=O)c1c(-c2ccc(S(C)(=O)=O)cc2)sc2cc(OC)ccc12,/,?,/,.,/,?
COc1ccc(-c2coc3cc(OC(C)=O)ccc3c2=S)cc1,/,44.7µM,/,?,/,11.9µM
Cc1cccc(CNC(=O)c2ccc(NC(=O)N3CCSc4ccccc43)cc2)c1,.,.,/,.,.,/
N/C(=N\OC(=O)c1cc(Br)ccc1Cl)c1ccccn1,.,.,.,.,56.2µM,.
CCc1ccc(-c2cc(C(F)(F)F)n3nc(C(=O)Nc4cnn(Cc5ccc(C)cc5)c4)cc3n2)s1,.,.,?,.,.,.
S=C1NCN(C2CCCCC2)CN1c1ccccc1,.,.,.,.,.,.
COc1ccc(NC(=S)NCCc2ccc(Cl)cc2)c(OC)c1,?,.,.,.,.,.
Cc1ccc(S(=O)(=O)Cn2nnnc2C(C(C)C)N2CCc3ccccc3C2)cc1 (stereo not given),?,28µM,.,.,?,?
Cc1ccc(-c2csc(=Nc3ccc(F)cc3)n2Cc2ccc3c(c2)OCO3)cc1C,4.5µM,50µM,/,?,14µM,/
N#C/C(C(=O)N1CCOCC1)=c1/s/c(=C\c2ccccn2)c(=O)n1-c1ccccc1,.,.,.,.,.,.
O=C(O)CCc1ccc(-c2ccc(Cl)cc2)n1Cc1ccco1,50µM,?,.,.,?,.
Cn1c(N)c(C(=O)COC(=O)c2cc(C(F)(F)F)nc3ccccc23)c(=O)n(Cc2ccccc2)c1=O,.,.,.,.,?,.
COc1ccc(N(C(C)C(=O)NCc2ccco2)S(C)(=O)=O)cc1 (stereo not given),.,.,.,.,50µM,.
Cc1cccc2sc(NC(=O)c3ccc(OCC4CCCO4)cc3)nc12 (stereo not given),.,.,.,.,.,.
O=C(NC(=S)Nc1ccc(NC(=O)c2cccs2)cc1)c1cc2ccccc2o1,.,.,.,.,.,.
O=C(CCN1CCCC1)c1cccs1,.,.,.,.,25µM,11µM
O=C(O)CCC(=O)NNC(=O)c1ccc([N+](=O)[O-])cc1,.,.[11.4 µM],.,.,.,24µM
FC(F)(F)c1cc(CCN2CCNC[C@H]2Cc2cccc3ccccc23)cc(C(F)(F)F)c1,50µM,?,/,.,?,.
O=S(=O)(c1cccc(C(F)(F)F)c1)N1CCN(c2ccccc2)CC1,.,.,.,.,.,.
COc1ccc(CCNC(=O)c2ccc3c(c2)N(Cc2ccccc2F)C(=O)c2ccccc2S3(=O)=O)cc1OC,.,.,/,.,7.9µM,/
CCN(CC)CCCNC(=O)c1nn(C)c2c1CS(=O)(=O)c1ccccc1-2,.,.,/,.,25µM,/
CCCN(Cc1cc2ccc(C)cc2[nH]c1=O)C(=O)c1ccccn1,.,.,?,.,32µM,?
